Common to all, as to test: glycan array binding signal (z-score within array); higher = stronger binding
Holding throughout (settings): glycan notation: IUPAC condensed, linker removed

The target in assay [1] is Fuc(a1-2)[Gal(a1-3)]Gal(b1-4)GlcNAc. In short, it runs like this:
(§1)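 The Consortium for Functional Glycomics database supplied 3228 glycan arrays, of which those lacking an available protein sequence were dropped. The binding signal, a within-array Z-score, was averaged across arrays of the same protein sequence and across linkers. Negative scores can be read as non-binding.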

The target of assay [2] is Fuc(a1-2)[GalNAc(a1-4)]Gal(b1-4)GlcNAc. In short, it runs like this:
as §1

Assay [3] addresses Gal(b1-3)GalNAc. In a few lines:
as §1

Assay [4] has as its target Gal(b1-3)GalNAc(b1-3)Gal(a1-4)Gal(b1-4)Glc. In short, it runs like this: as §1
The target in assay [5] is Gal(b1-3)GlcNAc(b1-3)Gal(b1-4)Glc. In short, it runs like this: as §1
In assay [6] the target is Gal(b1-4)Glc6S. In short, it runs like this:
as §1

In assay [7] the target is Gal(b1-4)GlcNAc(b1-3)Gal(b1-4)Glc. In short, it runs like this:
as §1

Assay [8] has as its target Gal3S(b1-4)Glc. In short, it runs like this:
as §1

Assay [9] addresses Gal3S6S(b1-4)GlcNAc6S. In short, it runs like this: as §1
Assay [10] has as its target GalNAc(a1-3)Gal. In a few lines: as §1
Assay [11] deals with Glc(a1-6)Glc(a1-6)Glc. In short, it runs like this: as §1
Assay [12] concerns the target GlcNAc(b1-2)Gal(b1-3)GalNAc. In short, it runs like this: as §1
In assay [13] the target is Man(a1-2)Man(a1-2)Man(a1-6)[Man(a1-3)]Man. In short, it runs like this: as §1
The target of assay [14] is Man(a1-2)Man(a1-3)[Man(a1-2)Man(a1-6)]Man(a1-6)[Man(a1-2)Man(a1-2)Man(a1-3)]Man(b1-4)GlcNAc(b1-4)GlcNAc. In short, it runs like this:
as §1

The target of assay [15] is Man(a1-3)[Man(a1-6)]Man. In a few lines: as §1
Assay [16] deals with Neu5Ac(a2-3)Gal(b1-3)GlcNAc. In short, it runs like this:
as §1

Assay [17] concerns the target Neu5Ac(a2-3)Gal(b1-4)Glc. In short, it runs like this: as §1
Assay [18] concerns the target Neu5Ac(a2-3)Gal(b1-4)GlcNAc6S. In a few lines:
as §1

Assay [19] concerns the target Neu5Ac(a2-6)Gal(b1-4)GlcNAc(b1-3)Gal(b1-4)GlcNAc. In a few lines:
as §1

Assay [20] addresses Neu5Ac(a2-6)GalNAc. In a few lines: as §1
Assay [21] deals with Gal(a1-4)Gal(b1-4)GlcNAc. In short, it runs like this:
as §1

Assay [22] addresses Gal(b1-3)GalNAc(b1-4)Gal(b1-4)Glc. In a few lines: as §1
For assay [23], the target named is Gal(b1-3)[Neu5Ac(a2-6)]GalNAc. In short, it runs like this:
as §1

Assay [24] addresses Gal(b1-4)GlcNAc(b1-3)Gal(b1-4)GlcNAc. In short, it runs like this: as §1
In assay [25] the target is Gal3S(b1-4)GlcNAc. In short, it runs like this:
as §1

Assay [26] concerns the target GalNAc(b1-3)GalNAc. In a few lines:
as §1

Assay [27] has as its target GlcNAc(b1-3)Gal. In short, it runs like this: as §1
For assay [28], the target named is Kdn(a2-3)Gal(b1-4)GlcNAc. In a few lines: as §1
The target in assay [29] is Man(a1-2)Man(a1-3)[Man(a1-2)Man(a1-6)]Man(a1-6)[Man(a1-3)[Man(a1-6)]Man(a1-6)]Man(b1-4)GlcNAc(b1-4)GlcNAc. In short, it runs like this: as §1
For assay [30], the target named is Man(a1-2)Man(a1-6)[Man(a1-3)]Man(a1-6)[Man(a1-2)Man(a1-2)Man(a1-3)]Man(b1-4)GlcNAc(b1-4)GlcNAc. In a few lines:
as §1

For assay [31], the target named is Neu5Ac(a2-3)Gal(b1-3)[Neu5Ac(a2-3)Gal(b1-4)]GlcNAc. In a few lines: as §1
Assay [32] deals with Neu5Ac(a2-8)Neu5Ac. In a few lines:
as §1

Assay [33] addresses Neu5Ac(a2-8)Neu5Ac(a2-3)[GalNAc(b1-4)]Gal(b1-4)Glc. In a few lines: as §1
Assay [34] deals with Neu5Gc(a2-3)Gal(b1-3)GlcNAc. In a few lines: as §1
Assay [35] concerns the target Fuc(a1-2)[Gal(a1-3)]Gal(b1-4)GlcNAc(b1-2)Man(a1-3)[Fuc(a1-2)[Gal(a1-3)]Gal(b1-4)GlcNAc(b1-2)Man(a1-6)]Man(b1-4)GlcNAc(b1-4)GlcNAc. In a few lines:
as §1

The target in assay [36] is Fuc(a1-2)[Gal(a1-3)]Gal(b1-4)[Fuc(a1-3)]Glc. In a few lines:
as §1

In assay [37] the target is Fuc(a1-2)[GalNAc(a1-3)]Gal(b1-4)[Fuc(a1-3)]GlcNAc(b1-3)GalNAc. In short, it runs like this: as §1
For assay [38], the target named is Fuc(a1-3)GlcNAc. In a few lines:
as §1

The target of assay [39] is Gal(b1-3)GlcNAc(b1-3)Gal(b1-4)GlcNAc(b1-6)[Gal(b1-3)GlcNAc(b1-3)]Gal(b1-4)Glc. In a few lines: as §1
The target in assay [40] is Gal(b1-4)GlcNAc(b1-2)[Gal(b1-4)GlcNAc(b1-4)]Man(a1-3)[Gal(b1-4)GlcNAc(b1-2)[Gal(b1-4)GlcNAc(b1-6)]Man(a1-6)]Man(b1-4)GlcNAc(b1-4)GlcNAc. In a few lines:
as §1

For assay [41], the target named is Gal(b1-4)GlcNAc(b1-3)[Gal(b1-4)GlcNAc(b1-6)]GalNAc. In short, it runs like this: as §1
For assay [42], the target named is Gal(b1-4)GlcNAc(b1-3)[GlcNAc(b1-6)]Gal(b1-4)GlcNAc. In a few lines:
as §1

The target in assay [43] is GlcNAc(a1-4)Gal(b1-4)GlcNAc(b1-3)Gal(b1-4)GlcNAc. In a few lines:
as §1

Assay [44] deals with GlcNAc(b1-2)[GlcNAc(b1-4)]Man(a1-3)[GlcNAc(b1-2)Man(a1-6)]Man(b1-4)GlcNAc(b1-4)GlcNAc. In a few lines:
as §1

The target in assay [45] is GlcNAc(b1-2)[GlcNAc(b1-6)]Man(a1-6)[GlcNAc(b1-2)Man(a1-3)]Man(b1-4)GlcNAc(b1-4)GlcNAc. In short, it runs like this: as §1
The target of assay [46] is GlcNAc(b1-4)GlcNAc. In short, it runs like this: as §1
Assay [47] concerns the target GlcNAc(b1-4)GlcNAc(b1-4)GlcNAc(b1-4)GlcNAc(b1-4)GlcNAc(b1-4)GlcNAc. In short, it runs like this: as §1
Assay [48] concerns the target GlcNAc(b1-6)Gal(b1-4)GlcNAc. In short, it runs like this:
as §1

Assay [49] has as its target GlcNAc6S(b1-3)Gal(b1-4)GlcNAc. In a few lines: as §1
Assay [50] has as its target Kdn(a2-3)Gal(b1-4)Glc. In short, it runs like this:
as §1

The target of assay [51] is Man(a1-2)Man(a1-2)Man(a1-3)Man. In a few lines: as §1
For assay [52], the target named is Man(a1-2)Man(a1-3)[Man(a1-2)Man(a1-6)]Man(a1-6)[Man(a1-2)Man(a1-2)Man(a1-3)]Man. In a few lines:
as §1

In assay [53] the target is Man(a1-2)Man(a1-3)[Man(a1-6)]Man(a1-6)[Man(a1-2)Man(a1-3)]Man(b1-4)GlcNAc(b1-4)GlcNAc. In short, it runs like this: as §1
Assay [54] has as its target Man(a1-2)Man(a1-6)[Man(a1-3)]Man(a1-6)[Man(a1-2)Man(a1-2)Man(a1-3)]Man. In short, it runs like this: as §1
In assay [55] the target is Man(a1-3)[Man(a1-6)]Man(a1-6)[Man(a1-2)Man(a1-3)]Man(b1-4)GlcNAc(b1-4)GlcNAc. In a few lines:
as §1

The target of assay [56] is Neu5Ac(a2-3)Gal(b1-3)GlcNAc6S. In short, it runs like this: as §1
For assay [57], the target named is Neu5Ac(a2-3)Gal(b1-4)GlcNAc(b1-3)Gal(b1-4)GlcNAc. In short, it runs like this:
as §1

In assay [58] the target is Neu5Ac(a2-3)Gal(b1-4)[Fuc(a1-3)]GlcNAc. In a few lines: as §1
In assay [59] the target is Neu5Ac(a2-3)GalNAc. In a few lines: as §1

Many of the other results were omitted from the sample, so the strongest signals are more common in it than they were.

B1: DCAL1 (Homo sapiens), Q8IZS7 (protein)
chain: MVSNFFHVIQVFEKSATLISKTEHIGFVIYSWRKSTTHLGSRRKFAISIYLSEVSLQKYDCPFSGTSFVVFSLFLICAMAGDVVYADIKTVRTSPLELAFPLQRSVSFNFSTVHKSCPAKDWKVHKGKCYWIAETKKSWNKSQNDCAINNSYLMVIQDITAMVRFNI
Turning to B1, the “glycan array binding signal (z-score)” value was -0.172 in assay [1]; -0.139 in assay [2]; -0.214 in [3]; -0.25 in assay [4]; -0.181 in [5]; -0.212 in [6]. Also, the “glycan array binding signal (z-score)” value in assay [7] is 1.75; in assay [8] it was -0.249; in [9] it was 1.34; in [10] it was -0.202; in assay [11] it was -0.234; in [12], -0.121. Further, the “glycan array binding signal (z-score)” value in assay [13] was -0.251; in assay [14], 5.03; in assay [15], -0.223; in assay [16] it was -0.253; in assay [17], -0.211; in assay [18] it was -0.184. In addition, the “glycan array binding signal (z-score)” value in [19] is -0.203; in assay [20], 0.533.

B2: IRP60A (Homo sapiens), Q9UGN4 (protein)
chain: MWLPWALLLLWVPGCFALSKCRTVAGPVGGSLSVQCPYEKEHRTLNKYWCRPPQIFLCDKIVETKGSAGKRNGRVSIRDSPANLSFTVTLENLTEEDAGTYWCGVDTPWLRDFHDPVVEVEVSVFPASTSMTPASITAAKTSTITTAFPPVSSTTLFAVGATHSASIQEETEEVVNSQLPLLLSLLALLLLLLVGASLLAWRMFQKWIKAGDHSELSQNPKQAATQSELHYANLELLMWPLQEKPAPPREVEVEYSTVASPREELHYASVVFDSNTNRIAAQRPREEEPDSDYSVIRKT
For B2, the “glycan array binding signal (z-score)” value in [1] was -0.266; in [21], -0.116; in assay [22], -0.487; in [23], -0.296; in assay [24] it was -0.308; in [25] it was 0.268. Also, the “glycan array binding signal (z-score)” value in assay [10] was 6.44; in assay [26] it was 0.467; in assay [27], -0.069; in assay [28] it was -0.156; in assay [29], -0.396; in assay [30], -0.395. Moreover, the “glycan array binding signal (z-score)” value in assay [15] is 8.07; in assay [31], -0.378; in assay [32], 5.86; in assay [33] it was -0.404; in assay [34], -0.502.

B3: CVN (Nostoc ellipsosporum), P81180 (protein)
chain: LGKFSQTCYNSAIQGSVLTSTCERTNGGYNTSSIDLNSVIENVDGSLKWQPSNFIETCRNTQLAGSSELAAECKTRAQQFVSTKINLDDHIANIDGTLKYE
For B3, the “glycan array binding signal (z-score)” value in assay [35] is 0.048; in assay [36] it was -0.107; in assay [37] it was 0.522; in assay [38] it was -0.306; in [39], -0.301; in [40], 5.21. For the same molecule, the “glycan array binding signal (z-score)” value in assay [41] was -0.095; in assay [42] it was -0.306; in assay [26] it was -0.306; in assay [43], -0.203; in assay [44] it was 0.024; in assay [45], -0.3. Also, the “glycan array binding signal (z-score)” value is -0.301 in [46]; -0.306 in assay [47]; -0.302 in [48]; -0.222 in assay [49]; -0.296 in assay [50]; 5.16 in assay [51]. For the same molecule, the “glycan array binding signal (z-score)” value came to 5.83 in assay [13]; 7.15 in [52]; 5.21 in assay [14]; 5.58 in assay [53]; 7.23 in [54]; 6.39 in [30]. For the same molecule, the “glycan array binding signal (z-score)” value is -0.299 in [15]; 4.22 in assay [55]; -0.304 in assay [56]; -0.3 in assay [57]; -0.268 in assay [58]; -0.303 in assay [59].

The record behind these values is the supplement of paper PMC8728848.
